The values that follow come from PMC3218832.

Test in all cases: protein binding microarray; high values mean tight binding
Conditions in all cases: dsDNA, one strand shown

Test [1] concerns the target RELARELA (p65 homodimer) (Homo sapiens, UniProt Q04206 1-307).
For test [2], the target named is p50p50 homodimer (Homo sapiens, UniProt P19838 7-356).
Test [3] deals with T1, p52p52 homodimer (Homo sapiens, UniProt Q00653 4-332).
T1 sequence: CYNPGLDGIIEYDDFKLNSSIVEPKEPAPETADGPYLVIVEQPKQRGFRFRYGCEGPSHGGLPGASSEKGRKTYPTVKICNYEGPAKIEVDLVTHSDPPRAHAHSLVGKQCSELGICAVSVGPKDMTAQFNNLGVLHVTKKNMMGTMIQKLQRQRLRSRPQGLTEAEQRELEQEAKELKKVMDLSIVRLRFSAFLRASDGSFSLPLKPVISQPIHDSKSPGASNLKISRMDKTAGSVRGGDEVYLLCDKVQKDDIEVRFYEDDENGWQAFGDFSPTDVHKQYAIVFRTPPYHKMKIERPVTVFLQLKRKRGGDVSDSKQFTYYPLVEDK

Test [4] concerns the target RELA (p65) subunit of heterodimer;p50 subunit (Homo sapiens;Homo sapiens, UniProt Q04206;P19838 1-307;7-356).
The target of test [5] is RELA (p65) subunit of heterodimer;p52 subunit (Homo sapiens;Homo sapiens, UniProt Q04206;Q00653 1-307;4-332).
Test [6] concerns the target RELB subunit;p50 subunit (Homo sapiens;Homo sapiens, UniProt Q01201;P19838 120-401;7-356).
For test [7], the target named is T2, RELB subunit;p52 subunit (Homo sapiens;Homo sapiens, UniProt Q01201;Q00653 120-401;4-332).
T2 sequence 1: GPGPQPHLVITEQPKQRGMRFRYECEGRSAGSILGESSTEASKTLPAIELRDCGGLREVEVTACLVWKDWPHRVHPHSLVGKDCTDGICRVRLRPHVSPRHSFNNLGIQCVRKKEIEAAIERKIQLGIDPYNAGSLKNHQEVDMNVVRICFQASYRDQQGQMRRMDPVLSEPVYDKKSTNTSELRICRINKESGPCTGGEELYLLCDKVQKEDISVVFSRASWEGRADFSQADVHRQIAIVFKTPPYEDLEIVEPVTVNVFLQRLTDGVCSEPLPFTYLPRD
T2 sequence 2: T1 sequence

Test [8] addresses C-Rel subunit;p50 subunit (Homo sapiens;Homo sapiens, UniProt Q04864;P19838 1-285;7-356).
The target in test [9] is T3, C-Rel subunit;p52 subunit (Homo sapiens;Homo sapiens, UniProt Q04864;Q00653 1-285;4-332).
T3 sequence 1: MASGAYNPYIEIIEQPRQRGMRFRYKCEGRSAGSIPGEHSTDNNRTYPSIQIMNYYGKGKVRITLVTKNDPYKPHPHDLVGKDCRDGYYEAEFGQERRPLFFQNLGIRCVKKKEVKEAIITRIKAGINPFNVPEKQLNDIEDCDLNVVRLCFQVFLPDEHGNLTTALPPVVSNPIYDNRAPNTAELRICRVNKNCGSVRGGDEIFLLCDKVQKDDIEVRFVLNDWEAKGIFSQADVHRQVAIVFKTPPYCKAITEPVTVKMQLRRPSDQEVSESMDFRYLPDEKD
T3 sequence 2: T1 sequence

RELARELA (p65 homodimer), sequence (Q04206 1-307): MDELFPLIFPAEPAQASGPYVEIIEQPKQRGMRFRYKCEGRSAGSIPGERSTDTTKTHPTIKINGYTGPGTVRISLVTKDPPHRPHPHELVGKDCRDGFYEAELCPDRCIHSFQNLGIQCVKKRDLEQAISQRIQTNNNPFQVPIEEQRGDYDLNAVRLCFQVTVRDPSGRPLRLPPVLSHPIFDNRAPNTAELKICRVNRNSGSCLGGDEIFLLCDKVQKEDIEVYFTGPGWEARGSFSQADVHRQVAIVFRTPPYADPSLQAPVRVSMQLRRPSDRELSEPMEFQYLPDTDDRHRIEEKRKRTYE
RELA (p65) subunit of heterodimer;p50 subunit, sequence (Q04206 1-307, chain 1 of 2): as the sequence (Q04206 1-307) above
RELA (p65) subunit of heterodimer;p50 subunit, sequence (P19838 7-356, chain 2 of 2): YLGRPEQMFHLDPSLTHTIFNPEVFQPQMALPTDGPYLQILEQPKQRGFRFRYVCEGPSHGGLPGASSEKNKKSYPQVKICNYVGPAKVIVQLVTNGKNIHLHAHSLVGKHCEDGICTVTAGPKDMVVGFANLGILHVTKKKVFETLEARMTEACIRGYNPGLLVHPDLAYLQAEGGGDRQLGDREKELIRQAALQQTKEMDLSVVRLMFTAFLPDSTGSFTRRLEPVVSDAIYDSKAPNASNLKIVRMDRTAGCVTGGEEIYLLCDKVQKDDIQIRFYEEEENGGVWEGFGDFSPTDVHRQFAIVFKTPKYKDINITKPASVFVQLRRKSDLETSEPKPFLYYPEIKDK
p50p50 homodimer, sequence (P19838 7-356): as the sequence (P19838 7-356, chain 2 of 2) above

As for GGAATGGTCCT, the binding signal is 0.313 z-score in test [1]; -1.37 z-score in test [2]; -0.493 z-score in [3]; -0.849 z-score in test [4]; -0.627 z-score in test [5]; -0.903 z-score in [6]. For the same sequence, the values for the binding signal in test [7], in [8] and in test [9] were -0.612 z-score, -0.89 z-score and -0.524 z-score, respectively.

On to CAGTTCTTCCC, for which the binding signal is 1.2 z-score in test [1]; -0.0833 z-score in [2]; -0.0924 z-score in test [3]; 0.385 z-score in test [4]; 0.0986 z-score in test [5]; -0.231 z-score in [6]. Besides, the binding signal was -0.179 z-score in test [7], 0.641 z-score in [8] and 0.366 z-score in test [9].

In the case of CAAGATTCCCT, the binding signal in [1] turned out to be 0.527 z-score; in test [2], 1.13 z-score; in test [3], 0.975 z-score; in test [4] it was 0.96 z-score; in [5], 0.948 z-score; in test [6] it was 1.02 z-score. Besides, the binding signal in test [7] was found to be 1.01 z-score; in test [8] it was 1.06 z-score; in [9], 0.715 z-score.

Consider CAAATAATCCT, for which the binding signal is -0.308 z-score in test [1]; -0.88 z-score in test [2]; -0.501 z-score in test [3]; -0.911 z-score in test [4]; -0.746 z-score in [5]; -0.974 z-score in test [6]. In addition, the binding signal in [7] was -0.846 z-score; in test [8] it was -1.09 z-score; in test [9], -0.674 z-score.

Regarding AAGATTTCCCC, the binding signal in test [1] amounted to 2.26 z-score; in test [2], 1.48 z-score; in test [3] it was 2.39 z-score; in test [4], 2.11 z-score; in test [5], 2 z-score; in [6], 2.3 z-score. In addition, the binding signal in test [7] amounted to 2.17 z-score; in [8], 1.73 z-score; in [9], 2.03 z-score.

For GAGAGTTCCCC, the binding signal turned out to be 1.61 z-score in test [1]; 1.06 z-score in [2]; 1.71 z-score in test [3]; 1.77 z-score in test [4]; 1.55 z-score in test [5]; 1.7 z-score in test [6]. Further, the binding signal in test [7] was 1.62 z-score; in [8], 1.21 z-score; in test [9], 1.67 z-score.

For GAGGGCCTCCT, the binding signal in test [1] is -0.673 z-score; in test [2], -1.05 z-score; in test [3], -0.564 z-score; in test [4], -0.901 z-score; in [5] it was -0.776 z-score; in [6] it was -0.873 z-score. For the same sequence, the results for the binding signal in test [7], in test [8] and in [9] were -0.69 z-score, -1.21 z-score and -0.843 z-score, respectively.

For the sequence AAGAGCTTCCC, the binding signal in test [1] is 0.146 z-score; in test [2], -0.795 z-score; in test [3], -0.487 z-score; in test [4], -0.305 z-score; in test [5], -0.49 z-score; in test [6] it was -0.563 z-score. Further, the binding signal is -0.671 z-score in test [7], -0.423 z-score in [8] and -0.463 z-score in [9].

On to GGGTGCTCCCT, for which the binding signal is -0.519 z-score in test [1]; 0.136 z-score in test [2]; 0.0774 z-score in test [3]; -0.166 z-score in test [4]; 0.115 z-score in [5]; -0.21 z-score in [6]. The binding signal is -0.168 z-score in test [7], -0.0364 z-score in test [8] and 0.178 z-score in test [9].

In the case of CGGAAATCCCT, the binding signal in test [1] came to 2.44 z-score; in [2], 1.09 z-score; in test [3] it was 1.3 z-score; in [4], 1.35 z-score; in test [5] it was 1.25 z-score; in test [6] it was 0.939 z-score. Also, the binding signal in [7] is 1.47 z-score; in test [8], 1.21 z-score; in test [9], 1.56 z-score.

Take AAAAGCCTCCT: the binding signal in test [1] is -1.11 z-score; in test [2], -1.28 z-score; in test [3] it was -0.721 z-score; in [4], -0.959 z-score; in [5], -1.07 z-score; in [6] it was -1.23 z-score. The binding signal in test [7] was -0.999 z-score; in test [8], -1.5 z-score; in [9], -1.03 z-score.

As for CGATACCTCCC, the binding signal in test [1] is -0.139 z-score; in test [2], -0.527 z-score; in test [3] it was -0.392 z-score; in test [4] it was -0.477 z-score; in test [5] it was -0.641 z-score; in test [6], -0.466 z-score. The binding signal was -0.506 z-score in test [7], -0.897 z-score in [8] and -0.543 z-score in test [9].

Regarding GAAAAGGCCCC, the binding signal is -0.413 z-score in [1]; 0.523 z-score in test [2]; 0.108 z-score in test [3]; 0.289 z-score in [4]; 0.416 z-score in test [5]; 0.151 z-score in test [6]. For the same sequence, the binding signal in test [7] was 0.246 z-score; in test [8] it was -0.101 z-score; in test [9], 0.313 z-score.

On to CAGTAGCTCCT, for which the binding signal in test [1] was -0.468 z-score; in [2], -1.98 z-score; in test [3] it was -0.806 z-score; in [4], -1.09 z-score; in [5] it was -1.13 z-score; in [6], -1.24 z-score. The binding signal was -1.1 z-score in test [7], -1.72 z-score in test [8] and -1.02 z-score in test [9].

Take GAGATCCTCCC: the binding signal was -0.414 z-score in test [1]; -0.604 z-score in [2]; -0.376 z-score in test [3]; -0.425 z-score in test [4]; -0.539 z-score in test [5]; -0.422 z-score in test [6]. Besides, the binding signal in test [7] was -0.686 z-score; in test [8], -0.717 z-score; in test [9], -0.442 z-score.
